The values below come from PubChem BioAssay AID588675 (Johns Hopkins Ion Channel Center, 2011).

Each structure is given as a SMILES string. Among all 310,000 compounds or so, about 1,900 (0.61%) were called active.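 The calls were made as follows: active = plate-corrected calcium response at least 3 library SD above typical, normal starting fluorescence, not activating the receptor alone; inactive = the rest.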 The full list was thinned out, with actives kept by preference.

In the test the target is Mas-related G-protein coupled receptor member X1 (Homo sapiens) (UniProt Q96LB2). As to the kind of experiment: allosteric enhancers of human MrgX1 signaling – HEK293 cells, Fluo-4 calcium flux, primary screen (AID 588675).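 Also: compound read alongside a low EC10 to EC30 dose of BAM8-22 agonist.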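 As to B-score: peak minus trough fluorescence over baseline measured at the second addition.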 To be noted: MrgX1-HEK293, Fluo-4 calcium flux, FDSS, at 10 µM; hits give high values.
Chain of Mas-related G-protein coupled receptor member X1 (Homo sapiens) (Q96LB2 whole entry, looked up): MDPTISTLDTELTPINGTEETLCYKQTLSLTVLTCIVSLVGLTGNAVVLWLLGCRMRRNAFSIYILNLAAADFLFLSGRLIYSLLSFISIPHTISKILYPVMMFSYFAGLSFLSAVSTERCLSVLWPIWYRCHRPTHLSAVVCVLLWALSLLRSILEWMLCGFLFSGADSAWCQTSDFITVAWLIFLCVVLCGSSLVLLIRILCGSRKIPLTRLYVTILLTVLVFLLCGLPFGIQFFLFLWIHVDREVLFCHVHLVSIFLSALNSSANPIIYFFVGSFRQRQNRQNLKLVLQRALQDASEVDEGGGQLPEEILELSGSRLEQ
With `CC[C@H]1CC2CN3CCc4c([nH]c5ccccc45)C(C(=O)OC)(C2)C13` (stereo not given in full), the B-score was 13 (active).
For `Cc1ccc(-c2nn(CCC#N)cc2C(=O)O)cc1C` the value was “inactive”; for `O=C(COC(=O)c1ccccc1)Nc1ccc(Cl)cc1C(=O)c1ccccc1`, “inactive”; for `C=CCN1C(=O)C2(C(C(=O)OCC)=C(N)Oc3c2c(=O)oc2ccccc32)c2ccccc21` (stereo not given), 27.7 (active).
For `O=Cc1cn(Cc2ccc(F)cc2Cl)c2ccccc12` the value was “inactive”; for `c1ccc(CC2CCCCN2)cc1` (stereo not given), “inactive”; for `CN(C)C(=O)Oc1ccc(OCc2cccc[n+]2C)cc1`, “inactive”.
Then `CC1CCCCN1Cc1cccnc1` (stereo not given), with “inactive”.
For `Cc1nc2ccccn2c1P(=S)(N1CCCCC1)N1CCCCC1`, the B-score was 13.5 (active).
For `CCOC(=O)CC1=C(C(=O)OCC)C2(C(=O)N1)C(C(=O)OC)=C(N)Oc1ccccc12` (stereo not given) the value was “inactive”; for `CN1CCc2cc3c(cc2[C@H]1[C@@H]1OC(=O)c2c1ccc1c2OCO1)OCO3`, “inactive”.
For `CN(C)C(=O)Oc1ccc2c(c1)O/C(=C\c1ccccc1)C2=O` the value was “inactive”; for `CCOc1cccc(=NC2CCCCC2)c2c(C)[nH]c(C)c12`, “inactive”.
As for `COc1ccc(S(=O)(=O)NCc2ccc(C(=O)N3CCC4(CC3)OCCO4)cc2)cc1`, the B-score result is “inactive”.
In the case of `COC(=O)CN1C(=O)C2(C(C(=O)OC)=C(N)Oc3ccccc32)C2=C1CC(C)(C)CC2=O` (stereo not given), the B-score result is “inactive”.
